Consider 18 molecules from the supplement of paper PMC7366291.

Structures can show the parent of a compound that is named as a salt. ± gives the standard deviation or the standard deviation of the averaged measurements.

What all share (settings): 25 µM; exposure: 24-48 hpf
Experiment [1] has as its system Danio rerio Tg(wt1b:EGFP) embryo, pronephros. Description: glomerular separation, fold change vs DMSO control; higher = glomeruli further apart (abnormal). The essentials:
(§1)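 Dechorionated Tg(wt1b:EGFP) zebrafish embryos were exposed to 25 μM compound in 0.5% DMSO, HEPES-buffered E3 with 0.003% PTU, from 24 to 48 hpf at 28.5°C. Pronephroi were imaged dorsally in agarose-filled 96-well plates (470 nm, 10 z-slices). On maximum projections, 16 reference points were set manually in Fiji and a macro computed distances and angles. Values more than 2 SD from the feature mean were excluded. Each feature is a fold change relative to the mean of same-day DMSO controls.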

For experiment [2] the test system is unchanged. Description: glomerular width (mean of left and right), fold change vs DMSO control; higher = wider glomerulus. Put shortly: as §1
For experiment [3] the test system is unchanged. Description: fraction of imaged embryos annotated as normal kidney; higher = less nephrotoxic; extreme values may be limits of the assay. The essentials: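 The value given is the share of embryos in each treatment scored as having a normal kidney. To obtain it, dechorionated Tg(wt1b:EGFP) zebrafish embryos were treated from 24 to 48 hpf at 28.5°C with 25 μM compound in 0.5% DMSO, in 5 mM HEPES-buffered E3 with 0.003% PTU. Pronephroi were imaged by widefield fluorescence (470 nm, 10 z-slices), and every embryo was annotated by hand from maximum projections.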

Experiment [4] shares this test system. Description: pronephric angle neck segment to proximal convoluted tubule (mean of left and right), fold change vs DMSO control; higher = larger pronephric angle. The essentials:
as §1

`CNC(=C[N+](=O)[O-])NCCSCc1ccc(CN(C)C)o1` [Ranitidine hydrochloride] yielded a glomerular separation in experiment [1] of 0.923 ± 0.34. Also, the glomerular width in experiment [2] stood at 0.941 ± 0.074. For the same molecule, in experiment [3], the “fraction of imaged embryos annotated as normal kidney” value (“fraction of imaged embryos annotated” for short) stood at 0.667. The “pronephric angle neck segment” value in experiment [4] came out at 1.1 ± 0.051.
For `CC(C)NCC(O)COc1ccc(COCCOC(C)C)cc1` (configuration not stated) [Bisoprolol fumarate], in that order: 1.2 ± 0.41, 1.07 ± 0.03, 0.583 and 0.999 ± 0.083.
The matching figures for `CCN(Cc1ccncc1)C(=O)C(CO)c1ccccc1` (configuration not stated) [Tropicamide]: 0.966 ± 0.68, 1.08 ± 0.027, 0.75 and 0.987 ± 0.052.
For `CCC(=O)[C@@]1(C)[C@H](C)C[C@H]2[C@@H]3CCC4=CC(=O)C=C[C@]4(C)[C@H]3[C@@H](O)C[C@@]21C` [Rimexolone], in that order: 1.28 ± 0.36, 1.02 ± 0.017, 0.333 and 0.965 ± 0.031.
In experiment [1], `CC(=O)Nc1c(I)c(C(=O)N[C@H]2C(O)O[C@H](CO)[C@@H](O)[C@@H]2O)c(I)c(N(C)C(C)=O)c1I` (some centres not stated) [Metrizamide] gave a glomerular separation of 0.874 ± 0.3. The molecule further displayed a glomerular width in experiment [2] of 1.11 ± 0.1. In experiment [3], the “fraction of imaged embryos annotated” value was 0.833. The “pronephric angle neck segment” value in experiment [4] is 0.988 ± 0.025.
The molecule `CC(C(=O)O)c1ccc(-c2ccccc2)c(F)c1` (configuration not stated) [Flurbiprofen] displayed a glomerular separation in experiment [1] of 5.61 ± 1.3. For the same molecule, in experiment [2], the glomerular width was 0.48 ± 0.02. Further, the “fraction of imaged embryos annotated” value in experiment [3] came to 0. Further, the “pronephric angle neck segment” value in experiment [4] was 1.96 ± 0.059.
On to `O=C(c1ccccc1)c1ccc2n1CCC2C(=O)O` (configuration not stated) [Ketorolac tromethamine], for which the glomerular separation in experiment [1] turned out to be 1 ± 0.43. In experiment [2], this molecule gave a glomerular width of 1.15 ± 0.013. Besides, in experiment [3], the “fraction of imaged embryos annotated” value worked out at 0.667. Further, the “pronephric angle neck segment” value in experiment [4] came to 1.04 ± 0.025.
Consider `CCCNC(C)C(=O)Nc1ccccc1C` (configuration not stated) [Prilocaine hydrochloride], for which the glomerular separation in experiment [1] came out at 1.28 ± 1.1. Besides, the glomerular width in experiment [2] worked out at 0.947 ± 0.032. Further, in experiment [3], the “fraction of imaged embryos annotated” value came out at 0.75. In addition, in experiment [4], the “pronephric angle neck segment” value stood at 1.02 ± 0.081.
For `Clc1ccc(C(Cn2ccnc2)OCc2ccsc2Cl)c(Cl)c1` (configuration not stated) [Tioconazole], in that order: 1.29 ± 0.51, 0.965 ± 0.013, 0.417 and 1.21 ± 0.085.
Molecule `C[C@H](O)C(=O)Nc1c(I)c(C(=O)NC(CO)CO)c(I)c(C(=O)NC(CO)CO)c1I` [Iopamidol] had a glomerular separation in experiment [1] of 0.92 ± 0.3. Also, in experiment [2], the glomerular width stood at 0.9773 ± 0.007. The “fraction of imaged embryos annotated” value in experiment [3] was 0.833. For the same molecule, in experiment [4], the “pronephric angle neck segment” value was found to be 1.01 ± 0.038.
Regarding `N[C@@H](Cc1ccc(O)c(O)c1)C(=O)O` [Levodopa], the glomerular separation in experiment [1] came to 1.02 ± 0.31. This molecule also registered a glomerular width in experiment [2] of 1.06 ± 0.048. Besides, the “fraction of imaged embryos annotated” value in experiment [3] is 0.917. In experiment [4], the “pronephric angle neck segment” value is 0.972 ± 0.018.
For `CC[N+](C)(C)c1cccc(O)c1` [Edrophonium chloride], in that order: 1.26 ± 0.22, 1.03 ± 0.026, 0.833 and 0.876 ± 0.05.
For `CCC1(c2ccccc2)C(=O)NCNC1=O` [Primidone], in that order: 0.835 ± 0.33, 1.0079 ± 0.00034, 0.917 and 1.03 ± 0.025.
For `CO[C@@]1(NC(=O)CSCC#N)C(=O)N2C(C(=O)O)=C(CSc3nnnn3C)CS[C@@H]21` [Cefmetazole sodium salt], in that order: 0.79 ± 0.16, 1.004 ± 0.0038, 0.917 and 0.944 ± 0.042.
In experiment [1], `CC(CN(C)C)C(C)(O)Cc1ccc(Cl)cc1` (configuration not stated) [Clobutinol hydrochloride] registered a glomerular separation of 1.4 ± 0.46. In experiment [2], this molecule gave a glomerular width of 0.945 ± 0.026. In experiment [3], the “fraction of imaged embryos annotated” value amounted to 0.75. Also, the “pronephric angle neck segment” value in experiment [4] was 0.979 ± 0.034.
For `CN(C)CCOC(C)(c1ccccc1)c1ccccn1` (configuration not stated) [Doxylamine succinate], in that order: 1.15 ± 0.53, 0.9589 ± 0.009, 0.818 and 1.01 ± 0.065.
For `CN(C)CC/C=C1/c2ccccc2Sc2ccc(Cl)cc21` [Chlorprothixene hydrochloride], in that order: 0.89 ± 0.23, 1.034 ± 1.4e-05, 0.727 and 1.04 ± 0.074.
`Oc1ncnc2[nH]ncc12` [Allopurinol]: the glomerular separation in experiment [1] came to 0.837 ± 0.22. This molecule also yielded a glomerular width in experiment [2] of 0.984 ± 0.018. Moreover, the “fraction of imaged embryos annotated” value in experiment [3] stood at 0.75. The “pronephric angle neck segment” value in experiment [4] was 0.9723 ± 0.0072.
